SNCA viab count: cell viability loss counter-screen. HEK-293-SNCA-luc viability, GF-AFC fluorescence, 24 h. Potency, µM (top dose mostly 57.1 µM), for the others: at the top dose activity change, negative = cytotoxicity, most hits filed as cytotoxic. 150,000 tested, 0.12% active. AID 1671193;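 note: potency is the fitted concentration of half-maximal effect; 0% = DMSO-treated cells and -100% = medium-only wells without cells; nearly all actives have a fitted effect of over 30% in size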
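Cytotoxicity counterscreen: after 24 h compound treatment of genome-edited SNCA-luciferase HEK-293 cells, live-cell protease substrate GF-AFC read by fluorescence after 30 min; activity scaled between DMSO (0%) and medium-only (-100%), curves Hill-fitted.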
KDM5B inhibitor: blocks human KDM5B histone demethylase activity; Q9UGL1; Potency, µM (doses to about 57.7 µM), hits mostly inhibitors; KDM5B demethylase, FDH-coupled NADH fluorescence (FDH is formaldehyde dehydrogenase); AID 1347165; 220,000 tested, 2.6% active; note: potency is the fitted concentration of half-maximal effect; 0% is about no effect; nearly all actives have a fitted effect of over 70% in size
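qHTS format, multiple compound concentrations. Buffer 50 mM HEPES pH 7.5/0.01% Tween-20; 200 nM KDM5BΔAP final; 10 min compound preincubation; substrate-mix levels 12.5 µM peptide, 25 µM α-KG, 0.25 mM NAD⁺; 30 min RT; ΔRFU.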
SNCA expr inhib: reduces expression of the alpha-synuclein gene. Potency, µM (top dose mostly 57.2 µM), inactives show at the highest dose activity change, negative = inhibition, most hits filed as inhibitors. 140,000 tested, 0.17% active. HEK-293 SNCA-luciferase knock-in, luminescence, 24 h. AID 1671194;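 note: potency is the fitted concentration of half-maximal effect; plate controls were DMSO cells for no effect and cell-free wells for full effect; nearly all actives have a fitted effect of over 45% in size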
IP6K1 inhibitor: blocks human inositol hexakisphosphate kinase 1; Q92551; IP6K1 kinase, ADP-Glo luminescence, 2 h; stronger effect = lower value; activity change, % (series mostly up to about 58 µM); 140,000 tested, 0.81% active; in the data active = activity change below about -25%; note: % is set by controls: 0 for no effect and ±100 for the full control effect
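ADP-Glo luminescence measures ADP made by human IP6K1 during a 2 h RT reaction with ATP/IP6 (mix at 1.3 mM/130 uM); top library doses 57.5 and 19.1 uM final.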
* = called active by the depositor; i = inactive; u = inconclusive; x = not tested or not shown; [ ] = dose if it differs, or a comment. In the library only some 3% were active in any assay of this set; here they are far more common. Unless noted, calls come from the whole dose curve; as a rule, active = well fitted curve in the direction sought with a large enough effect; inconclusive = small, poorly fitted or top-dose-only effect, or another doubt; inactive = no such curve, though single readings can be large; an effect the other way counts as inactive or inconclusive.

SMILES	SNCA viab count	KDM5B inhibitor	SNCA expr inhib	IP6K1 inhibitor
O=C(NCc1nnc2n1C(C(=O)O)CC2)c1ccccc1 (stereo unspecified)	8.3%[87.6 µM]	100µM*	11.0%[87.6 µM]	-0.7
CS[C@H]1SC[C@@H]2C(=O)N(C)[C@H](C(C)C)C(=O)OC[C@H](NC(=O)c3cnc4ccccc4n3)C(=O)N[C@H](C)C(=O)N(C)[C@@H]1C(=O)N(C)[C@H](C(C)C)C(=O)OC[C@H](NC(=O)c1cnc3ccccc3n1)C(=O)N[C@H](C)C(=O)N2C	0.0192µM*	x	0.0061µM*	x
O=C(NCc1ccc(Cl)cc1)c1cnn2ncccc12	-0.4%[87.6 µM]	35.5µM*	144.5%[87.6 µM]	-1.8
O=C(N[C@H]1CCN2C(=O)c3cc(-c4ccc(Cl)cc4)ccc3NC(=O)[C@H]12)c1cccs1	-12.0%	31.6µM*	11.8%	-0.5
COc1cc2c(cc1OC)C(C[C@H]1CN(C(=O)Nc3ccc(Cl)cc3)CC[C@H]1CC(=O)O)=NCC2	-2.0%	28.2µM*	11.6%	13.5
CCN1CCN(CCCN2CC3(CCN(c4ncccc4F)CC3)OC2=O)CC1	5.6%	17.8µM*	-3.7%	2.9
CC(=O)Nc1cccc(-c2nc(N3CCOCC3)cc3c2CN(Cc2cnn(C)c2)C3=O)c1	14.4%	28.2µM*	16.1%	18.1
Cc1ccc(Nc2ccnc(N3CCC(C(=O)N4CCC(Cc5ccccc5)CC4)CC3)n2)cc1	-1.1%[12.5 µM]	x	-12.0%	-12.3
CCOC(=O)[C@@H]1CN(C(=O)C2CCCC2)[C@H]2c3cccc(C)c3O[C@@H]12	x	x	x	24.7
CC1(C(=O)NC2CCOCC2)CCc2cnc(Nc3ccccc3)nc21 (stereo unspecified)	-18.6%[87.6 µM]	i	u	18.3
Cn1cnnc1SCC(=O)Nc1ccc(F)cc1	x	i	x	x
CN(C)C[C@@H]1CN(S(C)(=O)=O)C[C@H]1NC(=O)c1cc2ccccc2[nH]1	4.3%	31.6µM*	117.4%	27.0
Cc1ccc2c(n1)OC(COc1ccccc1)CN(Cc1cccs1)C2=O (stereo unspecified)	u	x	4.2%[25.6 µM]	12.3
Cc1ccccc1NC(=O)CCNc1c(-c2ccc(F)cc2)nc2cnccn12	-0.2%	25.1µM*	-10.3%	-0.8
Cc1ccc(CNC(=O)c2noc(-c3ccc4c(c3)OCO4)n2)cc1	12.0%	35.5µM*	37.1%	4.6
COc1ccc(-c2cnc3[nH]cc(CC(=O)Nc4cccc(F)c4)c3c2)cc1	u	u	-6.4%[87.6 µM]	6.3
COc1ccc(-c2c(C(=O)NCCc3ccccc3F)nc3sccn23)cc1	-6.6%	x	15.8%	-3.4
COc1ccccc1CCC(=O)N1CCCC2(C1)Nc1cccnc1NC2=NC1CCCC1 (stereo unspecified)	-9.4%	u	23.2%	3.3
Cc1ccccc1-c1cc(-c2ccc(=O)[nH]c2)c2cncn2c1	9.6%[87.6 µM]	35.5µM*	5.5%[87.6 µM]	-4.3
Cc1cc(C)n2nc(C(=O)N3CCC4(CC3)C(=O)Nc3ccccc34)cc2n1	-7.6%	28.2µM*	-5.5%	8.1
CCOC(=O)[C@@H]1CN(C(=O)c2ccc3c(c2)OCCCO3)[C@H]2c3cccc(F)c3O[C@@H]12	x	x	x	4.5
O=C1NCc2ccccc2CC12CCN(Cc1ccc(-c3ccccc3)cc1)CC2	-11.6%	i	u	-2.3
CN(C)c1ccc(-c2nnnn2[C@H]2CO[C@H]3[C@@H]2OC[C@@H]3NC(=O)Nc2ccc(Oc3ccccc3)cc2)cc1	-7.5%	12.6µM*	u	3.6
Cn1nc(C2CCCN2)c2c(C(=O)NCc3ccncc3)cc(C3CC3)nc21 (stereo unspecified)	7.3%	79.4µM*	4.9%	-4.5
Cc1nc2cnccn2c1C(=O)NCc1ccc(F)cc1F	x	x	x	5.3
SMILES	SNCA viab count	KDM5B inhibitor	SNCA expr inhib	IP6K1 inhibitor
Cn1cc(-c2cnc(Nc3ccc(F)cc3)c3c2CCO3)cn1	-20.8%[87.6 µM]	6.31µM*	62.4%[87.6 µM]	-14.0
Cc1cc(F)ccc1-c1[nH]nc2ncc(-c3cn[nH]c3)nc12	-34.7%[87.6 µM]	28.2µM*	u	-20.8
CCOC(=O)CN([C@@H]1C[C@@H]2CO[C@H](C(C)C)C[C@@H]2C1)[S+](=O)([O-])c1cccs1	x	x	x	-4.1
O=C1CC(c2ccccc2)N(C(=O)C2CC2)CCCN(C(=O)c2ccc3cc[nH]c3c2)CCN1 (stereo unspecified)	4.9%	28.2µM*	4.9%	3.6
Cc1noc(C)c1CC(=O)N[C@@H]1CN(c2ccccn2)C[C@H]1CN(C)C	-2.7%	31.6µM*	2.3%	2.5
CN(C)CCCOCC1(C)COc2ccc(C(=O)Nc3cccc(Cl)c3)cc2N1 (stereo unspecified)	1.8%[87.6 µM]	31.6µM*	63.8%[87.6 µM]	-1.4
O=C(Cn1ccn2nc(-c3ccccc3)c(CO)c2c1=O)Nc1ccccc1C(F)(F)F	1.5%	20µM*	-14.0%	10.2
COc1ccc(-c2ccnc3nc(-c4ccccc4OC)nn23)cc1OC	-6.4%	28.2µM*	20.9%	-5.0
O=C(c1ccc(Cl)cc1)N1CCNc2cnc(Nc3cccc(C(F)(F)F)c3)nc2C1	0.4%	u	13.9%	-6.0
COc1cccc(C(=O)N2CCCC(Cc3nc(C4CCOCC4)no3)C2)c1 (stereo unspecified)	3.4%	i	2.6%	0.0
O=C1CCN(C[C@@H](O)COCc2ccccc2)c2ccc(F)cc2CN1C1CCCC1	x	x	x	3.9
Cc1ccc(-c2ccc3nnc(CNC(=O)CCC4CCCC4)n3n2)cc1	-3.6%	28.2µM*	25.2%	10.7
COc1ccccc1-c1nc2nccc(-c3ccccc3)n2n1	-10.4%	i	33.2%	-4.5
CC(C)CC(=O)NC1CCN(c2cn[nH]c(=O)c2)CC1	u	i	29.8%	-0.8
O=C(O)C1CCc2nnc(C3CCCN(C(=O)c4ccc5c(c4)OC(F)(F)O5)C3)n21 (stereo unspecified)	4.6%	i	29.4%	13.3
CCCc1noc(-c2ccn3c(CNC(=O)c4cc(F)ccc4F)nnc3c2)n1	2.7%	31.6µM*	-24.5%	15.0
COc1ccc(F)cc1-c1cccc(C(=O)NCCNC(=O)Nc2ccccc2)c1	-18.4%	x	-21.8%	-4.8
COCCNc1ncnc2c1CN(C1CCCC1)C(=O)CN2C	-4.2%	u	-1.3%	12.6
O=C1CC(c2noc(-c3ccc(-c4ccccc4)cc3)n2)CN1c1ccc(F)cc1 (stereo unspecified)	4.7%	31.6µM*	-28.6%	-11.0
O=C(Nc1cccnc1)c1nc2c(o1)CCN(Cc1cccc(O)c1)CC2	1.2%[87.6 µM]	i	44.6%[87.6 µM]	1.0
COc1cccc(C(=O)NCCn2ccn3nc(-c4ccc(C)cc4C)cc3c2=O)c1OC	5.0%	u	72.6%	-3.3
CC(C)NC(=O)C1CCc2nnc(CNC(=O)c3ccccc3)n21 (stereo unspecified)	-0.8%	i	9.1%	12.0
CN(C)c1ccc(-c2nnnn2[C@H]2CO[C@H]3[C@@H]2OC[C@H]3O)cc1	-1.6%[87.6 µM]	i	18.6%[87.6 µM]	10.4
Cc1nn(-c2ccccc2)c2c1C(C(C)C)N(C1CN(C(=O)c3ccccc3F)C1)C2=O (stereo unspecified)	x	x	x	4.3
COc1cccc(CCNC(=O)c2c(C)noc2-c2cc(OC)c(OC)c(OC)c2)c1	2.9%	28.2µM*	22.2%	8.0
SMILES	SNCA viab count	KDM5B inhibitor	SNCA expr inhib	IP6K1 inhibitor
COc1ccc(CN2CCNc3cc(Nc4ccccc4)ncc3C2)cc1O	-28.9%[87.6 µM]	28.2µM*	u	3.4
Cc1ccc2c(C(=O)NCc3ccccc3Cl)cc(NC(=O)C(C)C)cc2n1	8.4%	14.1µM*	1.2%	11.1
Cc1nccn1CCCC(=O)N[C@@H]1CCOC[C@H]1OCC(=O)O	-3.9%	i	5.1%	9.1
CC(=O)Nc1cccc(-c2nc(-c3c(C)noc3C)cc3c2cc(-c2ccccc2)n3C)c1	-24.2%[87.6 µM]	35.5µM*	-1.3%[87.6 µM]	-7.8
COc1cncc(Nc2ncc(-c3cccc(F)c3)c3c2OCC3)c1	-10.6%[87.6 µM]	31.6µM*	-4.8%[87.6 µM]	-13.6
COc1cccc(NC(=O)c2ccc3c(c2)NC(C)(COCCN(C)C)CO3)c1 (stereo unspecified)	2.6%[87.6 µM]	u	12.7%[87.6 µM]	-4.6

Screening results deposited in PubChem BioAssay by National Center for Advancing Translational Sciences (NCATS).
